PubChem BioAssay (NCATS)
Records with an inconclusive call do not appear. Calls of active or inactive are those of the source. The call rests on the fitted dose curve; in most records, active means well fitted activation curve with a large enough effect in the main read-out, with a control signal flat (not every such curve was filed as active); inconclusive means small, poorly fitted or top-dose-only effect, or effect the other way, or a change in a side signal; inactive means flat fitted curve, though single readings scatter.

target: 3',5'-cyclic-AMP phosphodiesterase 4B (Homo sapiens) (UniProt Q07343); experiment: qHTS Assay for Inhibitors of PDE-IV (AID 607); settings: HEK293 ACTOne CNG channel cells, membrane potential fluorescence; series mostly up to 22.9 µM; activation (PDE inhibition): at the top concentration; further: % of control where 0% means no effect
Sequence (Q07343 whole entry, looked up): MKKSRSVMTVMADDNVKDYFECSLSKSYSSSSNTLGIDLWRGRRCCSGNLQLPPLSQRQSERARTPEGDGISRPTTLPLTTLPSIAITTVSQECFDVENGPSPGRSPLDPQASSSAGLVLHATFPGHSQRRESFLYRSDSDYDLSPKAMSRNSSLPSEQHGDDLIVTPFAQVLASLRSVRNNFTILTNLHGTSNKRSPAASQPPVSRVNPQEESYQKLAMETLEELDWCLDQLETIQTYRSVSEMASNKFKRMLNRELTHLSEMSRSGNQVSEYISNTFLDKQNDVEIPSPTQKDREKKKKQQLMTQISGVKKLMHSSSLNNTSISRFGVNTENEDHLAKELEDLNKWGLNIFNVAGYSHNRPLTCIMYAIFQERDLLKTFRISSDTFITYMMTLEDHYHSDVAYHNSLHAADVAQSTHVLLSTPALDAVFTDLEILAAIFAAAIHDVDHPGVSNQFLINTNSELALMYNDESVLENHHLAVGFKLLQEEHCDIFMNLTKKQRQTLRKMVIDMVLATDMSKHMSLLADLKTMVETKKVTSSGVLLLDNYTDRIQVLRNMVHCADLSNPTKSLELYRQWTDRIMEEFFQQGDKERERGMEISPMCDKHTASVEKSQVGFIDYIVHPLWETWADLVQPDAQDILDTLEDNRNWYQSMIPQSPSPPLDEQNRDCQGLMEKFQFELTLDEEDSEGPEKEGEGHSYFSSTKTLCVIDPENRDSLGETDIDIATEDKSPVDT
Excerpt: NIH Chemical Genomics Center [NCGC]
NIH Molecular Libraries Screening Centers Network [MLSCN]
The cyclic nucleotide phosphodiesterases (PDEs) are proteins that catalyze hydrolysis of 3', 5'-cyclic nucleotides, such as cyclic adenosine monophosphate (cAMP) and cyclic guanosine monophosphate (cGMP), to their corresponding 5'-nucleotide monophosphates. These enzymes play an important role in controlling cellular concentrations of cyclic nucleotides and have a central role in a variety of intracellular signaling events. cAMP PDEs are emerging as a promising class of drug targets in asthma and cardiovascular disease therapeutic areas.
There are no commercially available cell-based screening assays for PDE inhibitors: currently biochemical assays are done using pure substrates (cAMP or cGMP) and purified recombinant PDE enzymes. As with other biochemical screens on intracellular targets, false positives and false negatives may result from issues involving cell membrane permeability, cellular metabolism, and the like.
Here we report the development of a cell-based screening assay for cAMP phosphodiesterase (PDE) inhibitors. The assay is based on the BD ACTOne# technology (BD Biosciences) which utilizes a modified cyclic nucleotide-gated channel (CNG) to monitor intracellular cAMP changes in live cells. The CNG channel is localized on the plasma membrane, and opens when the intracellular cAMP level increases, resulting in ion flux and cell membrane depolarization. The influx of cations through the CNG channel can be quantified using membrane potential (MP) dyes. We modified the BD ACTOne technology to allow the detection of PDE inhibitors, and performed an inhibitor screen for PDE-IV, which is expressed endogenously in HEK293 cells. We optimized this assay in homogeneous 1536-well plate assay format for high throughput screening.
NCGC Assay Protocol Summary:
The medium contained 10% FBS (Invitrogen), 2 mM L-glutamine, and 250 ug/ml G418 (Cellgro) and 1 ug/ml puromycin (Clontech). ACTOneTM parental cells (BD Biosciences) were maintained in the same medium without puromycin.
The activity of the CNG channel was measured by BD ACTOneTM membrane potential dye kit (BD Biosciences). Forskolin, a positive control for cAMP activation and RO 20-1724, a PDE inhibitor, were both purchased from Sigma and solublized in DMSO.
Sequence,Parameter,Value,Description
1,Reagent,3 uL,1000 cells/well 1536 TC treated Black plate
3,Compound,0.5 uL,Kalypsys dispense RO 20-1724 100 uM final [A]
4,Reagent,3 uL,BD membrane potential dye
6,Compound,23 nL,Final concentration was 0.7nM to 22.9uM
8,Detector,EX 535 / EM 590 [B],Envision
Footnotes: [A] The stock 2 mM RO 20-1724 PDE inhibitor was made in 10 % DMSO. Parental cell line received 10 uM forskolin + 100 uM RO. [B] Envsion settings: Bottom Excitation 535/20 nm top emission 590/20, gain of 150 and 5 flashes per well.
Keywords: PDE, PDE-IV, cytotoxicity, flourescence, MLSMR, MLSCN, NIH Roadmap, qHTS, NCGC

Structure (SMILES) | activation (PDE inhibition) | outcome
O=CN1C[C@H]2C[C@@H](C1)c1cccc(=O)n1C2 | 14.5% (inactive) | –
CC(=O)[C@@H]1CC[C@@H]2[C@H]3CC[C@H]4C[C@@H](O)CC[C@]4(C)[C@@H]3C(=O)C[C@]21C | 5.6% (inactive) | –
COc1cc2c(cc1OC)-c1c(O)c(OC)cc3c1[C@@H](C2)N(C)CC3 | 8.1% (inactive) | –
NC(=O)c1ccc(OC[C@H](O)CN2CC=C(c3ccc(F)cc3)CC2)cc1 | 9.96% (inactive) | –
O=[N+]([O-])c1ccc(O[C@H]2O[C@@H](CO)[C@@H](O)[C@@H](O)[C@@H]2F)c([N+](=O)[O-])c1 | 4.56% (inactive) | –
CCN(CC)c1ncnc2c1ncn2[C@@H]1O[C@@H](COP(=O)(O)OP(=O)(O)C(Br)(Br)P(=O)(O)O)[C@H](O)[C@H]1O | 12.6% (inactive) | –
COC1=C[C@H]2[C@@H]3Cc4ccc(OC)c(O)c4[C@@]2(CCN3C)CC1=O | 2.63% (inactive) | –
C[C@@]12CC[C@H]3[C@@H](CCC4=CC(=O)CC[C@]43C)[C@H]1CCC2=O | 1.12% (inactive) | –
O=c1cccc2n1C[C@@H]1C[C@H]2CN2CCCC[C@H]12 | -21.6% (inactive) | –
CC[C@H]1CN2CC[C@@H]1C[C@@H]2[C@H](O)c1ccnc2ccccc12 | -13% (inactive) | –
C=CCN1CC[C@@]23CCCC[C@@H]2[C@@H]1Cc1ccc(O)cc13 | 11.9% (inactive) | –
C[N+]1(C)CCO[C@@](O)(c2ccc(-c3ccc([C@]4(O)C[N+](C)(C)CCO4)cc3)cc2)C1 | -7.01% (inactive) | –
CCCc1cc2c(n1Cc1ccco1)C(C)C1CN(C(=O)c3ccccc3)C(C)(C(=O)OC)C21 (stereo not given) | -11% (inactive) | –
C/C=C(\C)C(=O)O[C@@H]1C(C)=C2[C@H]([C@@H]1OC(=O)CCCCCCC)[C@@](C)(OC(C)=O)C[C@@H](OC(=O)CCC)[C@@]1(O)[C@H]2OC(=O)[C@]1(C)O | 27.6% (inactive) | –
Oc1cc2c(cc1O)[C@H]1c3ccccc3CN[C@@H]1CC2 | 17.9% (inactive) | –
CC(C)[C@@]1(NC(=O)[C@@H]2C[C@H]3c4cccc5[nH]cc(c45)C[C@@H]3N(C)C2)O[C@@]2(O)[C@H]3CCCN3C(=O)[C@@H](Cc3ccccc3)N2C1=O | 2.8% (inactive) | –
CC(C)(C)c1ccc(O)c(C[N+](C)(C)C)c1 | 3.08% (inactive) | –
NC(N)=Nc1ccc2[nH]c3c(c2c1)C[C@]1(O)[C@@H]2Cc4ccc(O)c5c4[C@]1(CCN2CC1CC1)[C@H]3O5 | -10.1% (inactive) | –
CN1CCc2cc3c(cc2[C@@H]1[C@H]1OC(=O)c2c1ccc1c2OCO1)OCO3 | – | inactive
C[C@H](N[C@@H](C)CCc1ccccc1)[C@H](O)c1ccc(O)cc1 | 3.01% (inactive) | –

Structure (SMILES) | activation (PDE inhibition) | outcome
O=C1CC[C@]2(O)[C@H]3Cc4ccc(O)c5c4[C@@]2(CCN3CC2CC2)[C@@H]1O5 | -4.94% (inactive) | –
C[C@H]1CCCC=CC2C[C@H](O)C[C@@H]2[C@H](O)/C=C\C(=O)O1 (stereo not given in full) | 7.77% (inactive) | –
C=C1C/C(=C\C)C(=O)O[C@@H]2CCN3CC=C(COC(=O)[C@]1(C)O)[C@H]23 | -27.5% (inactive) | –
c1cc2c(cc1[C@H]1OC[C@H]3[C@@H]1CO[C@H]3c1ccc3c(c1)OCO3)OCO2 | 13.7% (inactive) | –
CCCc1cc2c(n1CCO)C(C)C1CN(C(=O)c3ccccc3)C(C)(C(=O)OC)C21 (stereo not given) | 1.58% (inactive) | –
O[C@@H]1CCCC[C@H]1N1CCC(c2ccccc2)CC1 | -3.41% (inactive) | –
COc1ccc2[nH]c3c(c2c1)CCN=C3C | 4.34% (inactive) | –
CO[C@@H](C)[C@](O)(C(=O)OC1=CCN2CC[C@H](O)[C@H]12)C(C)C | 1.51% (inactive) | –
CN[C@@H](C)[C@@H](O)c1ccccc1 | -10.1% (inactive) | –
O=C(CCCN1CCC2(CC1)C(=O)N(CCc1ccc(N=C=S)cc1)CN2c1ccccc1)c1ccc(F)cc1 | 8.23% (inactive) | –
CC1=C2[C@@H]3OC(=O)[C@H](C)[C@H]3CC[C@@]2(C)C=CC1=O | 1.03% (inactive) | –
COC(=O)[C@@H]1C[C@@H]1[C@@H](NP(=O)(c1ccccc1)c1ccccc1)c1ccccc1 | 27.3% (inactive) | –
O=C1C[C@H]2OCCC=C3CN4CC[C@@]56c7ccccc7N1[C@@H]5[C@H]2[C@H]3C[C@@H]46 | 16.2% (inactive) | –
CC(C)(O)[C@H]1[C@H]2OC(=O)[C@@H]1[C@]1(O)C[C@H]3O[C@]34C(=O)O[C@H]2[C@]14C (tested in a mixture with another compound) | 5.71% (inactive) | –
CC[C@@]12CCCN3CC[C@@]4(c5ccc(OC)c(O)c5N(C(C)=O)[C@H]4CC1)[C@H]32 | -5.89% (inactive) | –
CCN(CC)C(=O)N[C@H]1C[C@H]2c3cccc4[nH]cc(c34)C[C@@H]2N(C)C1 | -2.46% (inactive) | –
CC[C@H](CO)NC(=O)[C@@H]1C=C2c3cccc4c3c(cn4C)C[C@@H]2N(C)C1 | -2.74% (inactive) | –
C[C@@H]1CCC/C=C\[C@H]2C[C@H](O)C[C@@H]2[C@H](O)/C=C\C(=O)O1 | -13.7% (inactive) | –
OC[C@H]1CCCN2CCCC[C@@H]12 | -70.4% (inactive) | –
COC(=O)[C@@]1(Cc2ccc(F)cc2)[C@H]2c3cc(C(=O)N(C)C)[nH]c3C[C@H]2CN1C(=O)c1ccccc1 | 15.7% (inactive) | –
